These results are taken from PubChem BioAssay (Tox21).

Where “and” joins values, the source holds several entries; their conditions need not be identical. Identical values can stand only once. Records with an inconclusive call do not appear. A call without a number means that no potency is given here. Calls of active or inactive are those of the source. Calls follow the shape of the dose curve; as a rule, active = well fitted curve in the direction sought with a large enough effect in the repeat runs; inconclusive = weak or mixed curves; inactive = no such curve, though single readings can be large; an effect the other way counts as inactive or inconclusive.

One assay can be described thus: qHTS assay to identify small molecule antagonists of the glucocorticoid receptor (GR) signaling pathway - cell viability counter screen (AID 720693). Also: nearly all actives have a fitted effect of over 55% in size. As to conditions: GR-bla HeLa viability, CellTiter-Glo luminescence, 18 h, with 5 nM dexamethasone present; series mostly up to 58.5 µM. On the technique in general: Quantitative high-throughput screening tests each substance at several concentrations.
For the compound `[P]#[In]`, the Potency entry was “inactive”.
Same read-out and setting: with `Cl/C=C/CCl` the entry was “inactive”; with `CC(C)(O)C(Cl)(Cl)Cl`, “inactive”; with `CCOC(=O)NC(C)(C)Cc1ccc(Cl)cc1`, “inactive”.
Still for that read-out and setting: to `CCCCCCCCSC(=O)Oc1cc(Cl)nnc1-c1ccccc1` belongs “inactive”.
On the same count and under the same terms, with `CCN(CC)C1CCCCC1` the entry was “inactive”; with `CC(Cc1ccccc1)NCCn1cnc2c1c(=O)n(C)c(=O)n2C` (stereo unspecified), “inactive”; with `O=P(O)(O)c1ccccc1`, “inactive”.
On to `O=C(Cl)/C=C/C(=O)Cl`, for which the Potency result is “inactive”.
On the same count and under the same terms, with `O=c1[nH]oc2c1CCNC2` the entry was “inactive”.
In the case of `C=C(C)[C@H]1CN[C@H](C(=O)O)[C@H]1CC(=O)O`, the Potency entry was “inactive”.
Same read-out and setting: with `CCNc1nc(Cl)nc(NC(C)(C)C)n1` the entry was “inactive”.
Still for that read-out and setting: with `CC(C)(C)C(=O)C(Cl)Cl` the entry was “inactive”.
The same measure, in the same setting: to `CCCCS(=O)(=O)Cl` belongs “inactive”.
As to `CCCOC(=O)Cc1ccc(OCC(=O)N(CC)CC)c(OC)c1`, the Potency result is “inactive”.
For `CCC(=O)OC1(c2ccccc2)CCN(C)CC1`, the Potency result was “inactive”.
For the compound `CCOC(=O)c1ncn2c1CN(C)C(=O)c1c(I)cccc1-2`, the Potency result was “inactive”.
Take `CC1=C2[C@H]3OC(=O)[C@@H](C)[C@@H]3CC[C@@]2(C)C=CC1=O`: the Potency entry is “inactive”.
Consider `CCNc1nc(NCC)nc(SC)n1`, for which the Potency entry is “inactive”.
The same measure, in the same setting: to `CCOC1Oc2ccc(OS(C)(=O)=O)cc2C1(C)C` (stereo unspecified) belongs “inactive”; to `CNC(=O)Oc1cc(C)c(N(C)C)c(C)c1`, “inactive”.
The same measure, in the same setting: to `C[C@@H](N)[C@@H](O)c1ccccc1` belongs “inactive”.
Same read-out and setting: to `CC(C)(N)Cc1ccc(Cl)cc1` belongs “inactive”; to `O=C(NC(=O)c1c(F)cccc1F)Nc1cc(Cl)c(F)c(Cl)c1F`, “inactive”.
As for `CC(C)(C1CCC(O)CC1)C1CCC(O)CC1` (stereo unspecified), the Potency entry is “inactive”.

The next assay can be described thus: qHTS assay for identifying genotoxic compounds that show differential cytotoxicity against isogenic chicken DT40 cell lines with known DNA damage response pathways - wild type cell line (AID 743012). Also: nearly all actives have a fitted effect of over 60% in size. Also: potency is read from the fitted curve at half-maximal effect. The note with it: DT40 wild type chicken cells viability, CellTiter-Glo, 40 h; series mostly up to 68.4 µM. In a few lines:
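Endpoint: CellTiter-Glo luminescence, 30 min RT. Cells: wild type DT40, 300/well. Exposure: compounds in DMSO, 40 h, 37 C/5% CO2, after ~0.5 h pre-incubation.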
`C=C1CC[C@@]2(O)[C@H]3Cc4ccc(O)c5c4[C@@]2(CCN3CC2CC2)[C@H]1O5`: the Potency entry was “inactive”.
On the same count and under the same terms, to `CC[C@@H](CO)NC(=O)[C@@H]1C=C2c3cccc4c3c(cn4C)C[C@H]2N(C)C1` belongs 13.3 µM (active); to `OP(O)c1ccccc1`, “inactive”.
On the same count and under the same terms, to `NCCOS(=O)(=O)O` belongs “inactive”; to `OCC(Cl)CCl` (stereo unspecified), “inactive”.
With `NNCc1ccccc1`, the Potency entry was “inactive”.

The next assay in a line: qHTS assay for identifying genotoxic compounds that show differential cytotoxicity against isogenic chicken DT40 cell lines with known DNA damage response pathways - Rev3 mutant cell line (AID 743014). Also: nearly all actives have a fitted effect of over 55% in size. Also: potency is read from the fitted curve at half-maximal effect. The note with it: chicken DT40 Rev3-/- viability, CellTiter-Glo, 40 h; series mostly up to 68.4 µM.
Turning to `C[C@]12C=CC(=O)C=C1CC[C@@H]1[C@@H]2CC[C@@]2(C)[C@H]1CC[C@]2(C)O`, the Potency is 11.9 µM (active).
Same read-out and setting: to `O=S1(=O)OCCO1` belongs “inactive”; to `Cl/C=C/CCl`, “inactive”; to `CC(C)(O)C(Cl)(Cl)Cl`, “inactive”.
`OP(O)c1ccccc1`: the Potency result is “inactive”.
The same measure, in the same setting: with `NCCOS(=O)(=O)O` the entry was “inactive”; with `CC[C@@H](CO)NC(=O)[C@@H]1C=C2c3cccc4[nH]cc(c34)C[C@H]2N(C)C1`, “inactive”.
Still for that read-out and setting: to `CCOC(=O)NC(C)(C)Cc1ccc(Cl)cc1` belongs “inactive”; to `CCCCCCCCSC(=O)Oc1cc(Cl)nnc1-c1ccccc1`, 54.5 µM (active); to `ClC1=C(Cl)C2(Cl)C(CBr)CC1(Cl)C2(Cl)Cl` (stereo unspecified), 27.3 µM (active).
On the same count and under the same terms, to `O=C1C2CC=CCC2C(=O)N1SC(Cl)(Cl)Cl` (stereo unspecified) belongs 531 nM (active) and 683 nM (active) and 107 nM (active); to `CCN(CC)C1CCCCC1`, “inactive”; to `CC(Cc1ccccc1)NCCn1cnc2c1c(=O)n(C)c(=O)n2C` (stereo unspecified), “inactive”.
Regarding `O=P(O)(O)c1ccccc1`, the Potency entry is “inactive”.
Take `O=c1[nH]oc2c1CCNC2`: the Potency entry is “inactive”.
Same read-out and setting: to `CCNc1nc(Cl)nc(NC(C)(C)C)n1` belongs “inactive”; to `CC(C)(C)C(=O)C(Cl)Cl`, “inactive”.
`CCCCS(=O)(=O)Cl`: the Potency entry was “inactive”.
For `OCC(Cl)CCl` (stereo unspecified), the Potency entry was “inactive”.
The same measure, in the same setting: to `CCOC(=O)c1ncn2c1CN(C)C(=O)c1c(I)cccc1-2` belongs “inactive”.
On the same count and under the same terms, to `CCOC1Oc2ccc(OS(C)(=O)=O)cc2C1(C)C` (stereo unspecified) belongs 27.1 µM (active).
Same read-out and setting: to `CON(C)C(=O)Nc1ccc(Br)c(Cl)c1` belongs 61.1 µM (active); to `N=C(N)[Se]`, 2.44 µM (active); to `NNCc1ccccc1`, “inactive”.

A short description of the next assay: qHTS assay for identifying genotoxic compounds that show differential cytotoxicity against isogenic chicken DT40 cell lines with known DNA damage response pathways - Rad54/Ku70 mutant cell line (AID 743015). Also: nearly all actives have a fitted effect of over 60% in size. Also: potency is read from the fitted curve at half-maximal effect. As to conditions: DT40 Rad54/Ku70 mutant viability, CellTiter-Glo, 40 h; series mostly up to 66.8 µM.
Take `[P]#[In]`: the Potency result was “inactive”.
The same measure, in the same setting: with `C[C@]12C=CC(=O)C=C1CC[C@@H]1[C@@H]2CC[C@@]2(C)[C@H]1CC[C@]2(C)O` the figure was 29.8 µM (active); with `O=S1(=O)OCCO1`, “inactive”.
The same measure, in the same setting: to `Cl/C=C/CCl` belongs “inactive”; to `C=C1CC[C@@]2(O)[C@H]3Cc4ccc(O)c5c4[C@@]2(CCN3CC2CC2)[C@H]1O5`, “inactive”; to `C=CCN1CC[C@]23CCCC[C@H]2[C@H]1Cc1ccc(O)cc13`, “inactive”.
Still for that read-out and setting: with `OP(O)c1ccccc1` the entry was “inactive”; with `NCCOS(=O)(=O)O`, “inactive”.
As to `CC[C@@H](CO)NC(=O)[C@@H]1C=C2c3cccc4[nH]cc(c34)C[C@H]2N(C)C1`, the Potency entry is “inactive”.
The same measure, in the same setting: with `ClC1=C(Cl)C2(Cl)C(CBr)CC1(Cl)C2(Cl)Cl` (stereo unspecified) the figure was 30.6 µM (active); with `O=C1C2CC=CCC2C(=O)N1SC(Cl)(Cl)Cl` (stereo unspecified), 596 nM (active) and 2.42 µM (active) and 135 nM (active).
The same measure, in the same setting: with `O=P(O)(O)c1ccccc1` the entry was “inactive”.
The same measure, in the same setting: with `O=C(Cl)/C=C/C(=O)Cl` the entry was “inactive”; with `O=c1[nH]oc2c1CCNC2`, “inactive”.
Take `CC(C)(C)C(=O)C(Cl)Cl`: the Potency entry was “inactive”.
Same read-out and setting: with `CCCCS(=O)(=O)Cl` the entry was “inactive”.
Still for that read-out and setting: with `OCC(Cl)CCl` (stereo unspecified) the entry was “inactive”; with `CCCOC(=O)Cc1ccc(OCC(=O)N(CC)CC)c(OC)c1`, “inactive”; with `CCC(=O)OC1(c2ccccc2)CCN(C)CC1`, “inactive”.
The same measure, in the same setting: with `CC1=C2[C@H]3OC(=O)[C@@H](C)[C@@H]3CC[C@@]2(C)C=CC1=O` the entry was “inactive”; with `CCOC1Oc2ccc(OS(C)(=O)=O)cc2C1(C)C` (stereo unspecified), 54 µM (active); with `CC(C)(C)c1cc(O)ccc1O`, 6.68 µM (active) and 48.6 µM (active) and 12.2 µM (active).
For the compound `CC(C)(N)Cc1ccc(Cl)cc1`, the Potency entry is “inactive”.
Same read-out and setting: with `CC(C)(C1CCC(O)CC1)C1CCC(O)CC1` (stereo unspecified) the entry was “inactive”; with `N=C(N)[Se]`, 2.44 µM (active).
On the same count and under the same terms, with `NNCc1ccccc1` the entry was “inactive”.
